# From the supplement of paper PMC12636033
# ± gives the standard deviation of the averaged measurements. The full ranking holds about 33,000 sequences; the median of “E-score (rank enrichment, -0.5 to 0.5)” is about -0.0068, and the highest 2% start at about 0.24. The sample as a whole holds a higher share of the highest values than the screen did.
# System: muMax20 (Max(13-93) K31hArg/K57hArg, M65Nle)
# Assay: PBM 8-mer E-score (E-score (rank enrichment, -0.5 to 0.5)); higher = stronger preferential binding
# Experimental: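 Protein binding microarray (universal PBM chip covering all 10-mers in fixed probe flanks) with chemically synthesized human Max(13-93) bHLH-LZ analogs (not full-length Max) bearing noncanonical residues (hArg, Tha, Aib, Nle at 65) and aromatic Cys staples. Read-out per 8-mer (and its reverse complement): E-score (rank-based enrichment, -0.5 to 0.5) and Z-score of median probe intensity.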
row,Sequence,PBM 8-mer E-score
1,CACATGTC,0.12 ± 0.087
2,AATACATT,0.158 ± 0.021
3,ATTGGATA,-0.0183 ± 0.031
4,CACATGTG,0.418 ± 0.015
5,AGACAACA,0.0868 ± 0.027
6,ATACTTTG,0.107 ± 0.036
7,CCTGCTGC,-0.107 ± 0.061
8,CCTCAGTA,-0.184 ± 0.019
9,TATATACA,0.178 ± 0.03
10,ACATGTAT,0.307 ± 0.067
11,AGATGTAT,0.177 ± 0.041
12,GGAATTAA,0.1996 ± 0.0018
13,AATATTTA,0.287 ± 0.011
14,CATGGACG,0.0146 ± 0.1
15,TAATTGTA,0.146 ± 0.091
16,ACCATATC,0.0503 ± 0.19
17,GAACGAAA,0.0569 ± 0.079
18,CACGTTTA,0.0929 ± 0.011
19,CCGTGGAG,-0.131 ± 0.092
20,ATCTGACC,0.00987 ± 0.008
21,AACGGAGT,-0.013 ± 0.052
22,CTATCAGC,0.0217 ± 0.00023
23,GTGTACAA,0.1868 ± 0.0017
24,CGAGCACC,-0.226 ± 0.0053
25,AATATAGA,0.292 ± 0.049

row,Sequence,PBM 8-mer E-score
1,AAAACAAT,0.265 ± 0.029
2,AATACAAA,0.343 ± 0.042
3,GTGATTAA,0.256 ± 0.066
4,CGTATTTA,0.248 ± 0.068
5,ATATTATG,0.276 ± 0.015
6,ATAATTAC,0.22 ± 0.074
7,TAAACACA,0.218 ± 0.043
8,GATTAATC,-0.0526 ± 0.063
9,TGTGGTAA,0.244 ± 0.067
10,GGCCTATA,-0.132 ± 0.045
11,AGATGTGA,0.11 ± 0.04
12,ATTGCTGG,-0.0565 ± 0.13
13,CGGTCCTA,-0.17 ± 0.11
14,AGCATTAA,0.232 ± 0.0024
15,CTGACTAC,-0.0404 ± 0.19
16,GTTTTGTA,0.254 ± 0.012
17,AATAAATT,0.213 ± 0.037
18,CTTGTATC,0.0905 ± 0.026
19,CCCCGCCC,0.322 ± 0.043
20,CCGTTTGA,-0.202 ± 0.057
21,ATTACAGG,0.236 ± 0.066
22,GTGAGTGA,-0.073 ± 0.17
23,ACACAAAA,0.208 ± 0.055
24,AGTACTAC,0.28 ± 0.035
25,CCAGGAAC,-0.286 ± 0.11

row,Sequence,PBM 8-mer E-score
1,CTATGCCA,0.0539 ± 0.12
2,ACACGTCA,0.246 ± 0.006
3,AATACGAA,0.136 ± 0.041
4,AATTGCTC,-0.0189 ± 0.0015
5,CCCGTGCG,-0.166 ± 0.0035
6,ATATGCTC,0.171 ± 0.015
7,GGCCACTA,0.0658 ± 0.077
8,CCCAATTC,0.249 ± 0.0091
9,CTTTGAAA,0.159 ± 0.0086
10,AATAAAAG,0.281 ± 0.011
11,ATTAAAAA,0.0946 ± 0.0066
12,ACGATGCC,-0.151 ± 0.016
13,CATTTTAC,0.188 ± 0.026
14,GACACATA,0.139 ± 0.071
15,GATGTATA,0.103 ± 0.14
16,CTACATAG,0.138 ± 0.14
17,AATATTGT,0.256 ± 0.006
18,GTCTTAGA,-0.0878 ± 0.12
19,GACATGGA,-0.0732 ± 0.1
20,GCCGACAA,-0.268 ± 0.068
21,AACACATC,0.0883 ± 0.011
22,TCCGCGCA,-0.113 ± 0.072
23,GACATATC,0.135 ± 0.032
24,AGCATTAT,0.262 ± 0.048
25,CAGTGGCC,-0.25 ± 0.067

row,Sequence,PBM 8-mer E-score
1,ACTATGAT,0.0767 ± 0.069
2,AAGATATA,0.26 ± 0.041
3,ATACATTG,0.125 ± 0.013
4,CTTATATC,0.137 ± 0.08
5,ACTGCAAA,0.0247 ± 0.1
6,CCCGTGAG,-0.289 ± 0.015
7,ATATGGTA,0.217 ± 0.0028
8,AAGCTACG,0.0404 ± 0.15
9,GCACCCCA,-0.0239 ± 0.0035
10,GCGACTAC,-0.0421 ± 0.049
11,CAGCAGGG,-0.114 ± 0.086
12,ATTACTCC,0.182 ± 0.07
13,AACACGTA,0.218 ± 0.0095
14,GTATGAGA,0.161 ± 0.072
15,GTATAATA,0.247 ± 0.093
16,AGCGGCCA,-0.227 ± 0.059
17,ATACCCGC,0.07 ± 0.0011
18,GTAACGTA,0.0209 ± 0.03
19,ACTAATAT,0.199 ± 0.0057
20,GAATAATA,0.165 ± 0.01
21,CAAACAAA,0.185 ± 0.03
22,ATTCACAA,0.247 ± 0.032
23,ATATTCAT,0.287 ± 0.04
24,GATATTTA,0.104 ± 0.032
25,AAAACAGC,0.0469 ± 0.026

row,Sequence,PBM 8-mer E-score
1,ATCGTCGA,-0.133 ± 0.025
2,ACTAGATC,-0.0146 ± 0.044
3,GCCCGCCC,0.0169 ± 0.057
4,CACGTGGC,0.442 ± 0.068
5,TCGGAACA,-0.0705 ± 0.069
6,CCCTGCAC,-0.03728 ± 0.00027
7,ACGTGAGA,0.168 ± 0.054
8,CCTTTTTA,0.0863 ± 0.063
9,GTACTACA,0.262 ± 0.072
10,AATGGTAT,0.213 ± 0.019
11,ATTAATGG,0.0317 ± 0.074
12,GTTGTTTA,0.32 ± 0.063
13,AGTGCCTA,-0.109 ± 0.091
14,ATAAGGAA,0.0142 ± 0.076
15,CTATATTC,0.262 ± 0.052
16,ATATAATA,0.302 ± 0.0079
17,CAATTGTG,0.0641 ± 0.093
18,GCGGAACC,-0.175 ± 0.0029
19,CAATAACG,0.0808 ± 0.07
20,GAATCCAC,0.0142 ± 0.053
21,ACGCTCTA,0.000195 ± 0.019
22,AAAACTTT,0.133 ± 0.058
23,CTAGTAAA,0.0505 ± 0.014
24,GTTTGAAA,0.237 ± 0.022
25,ATATACAA,0.229 ± 0.069

row,Sequence,PBM 8-mer E-score
1,TCTCCGAA,-0.233 ± 0.047
2,ACCGCCCC,0.0617 ± 0.15
3,ACCCGCCC,0.172 ± 0.024
4,GATGCTGA,-0.131 ± 0.16
5,AGAATATA,0.254 ± 0.039
6,ATTATTAA,0.212 ± 0.035
7,ACCAACAC,0.174 ± 0.0053
8,CACCCGGG,-0.361 ± 0.014
9,GTAATAAC,0.156 ± 0.072
10,AACCCGGA,-0.327 ± 0.033
11,AAGATGTG,0.128 ± 0.009
12,GCATAATA,0.239 ± 0.0054
13,ACCACCGC,-0.0018 ± 0.023
14,CTGGACTC,-0.0856 ± 0.022
15,CTGAGCAC,-0.0319 ± 0.049
16,AAACTATA,0.192 ± 0.05
17,AATGAAAT,0.0911 ± 0.04
18,ATCACACC,0.12 ± 0.065
19,ACGTGGAA,0.195 ± 0.017
20,ACGCACGA,0.0808 ± 0.025
21,ACCCAATA,0.132 ± 0.054
22,ATTAATTG,0.136 ± 0.075
23,AAATAATA,0.232 ± 0.013
24,GATTAAGA,0.119 ± 0.07
25,CTACGATA,0.082 ± 0.02

row,Sequence,PBM 8-mer E-score
1,GAGTTATA,0.173 ± 0.0073
2,TACAAGAA,0.2 ± 0.064
3,TTAAAGAA,0.17 ± 0.072
4,ATGCCTGG,-0.0874 ± 0.034
5,CCATCATA,0.0385 ± 0.12
6,ACGAAAAC,0.248 ± 0.03
7,AAAACAAG,0.111 ± 0.034
8,ACTTTAGC,-0.00298 ± 0.1
9,AAAAGCAT,0.243 ± 0.018
10,GGATGATA,0.0453 ± 0.067
11,CACGAATG,0.101 ± 0.063
12,ATATTTAA,0.344 ± 0.013
13,CAAGTGTA,0.244 ± 0.042
14,AAAAGCAG,-0.0145 ± 0.05
15,AAATACAA,0.19 ± 0.018
16,CTATAAAA,0.0172 ± 0.079
17,CTCTCCCA,0.00928 ± 0.07
18,GGTAGAAA,0.0368 ± 0.022
19,AAGTCACG,0.0988 ± 0.052
20,CATTAGTA,0.0251 ± 0.027
21,AAATGTAG,0.0928 ± 0.084
22,ACATACGA,0.239 ± 0.035
23,TACGTGAA,0.144 ± 0.01
24,GAGATGTA,0.104 ± 0.017
25,ACTCGCTA,-0.111 ± 0.17
